# Data published in PubChem BioAssay AID2099 (Broad Institute, 2009).
# Out of some 330,000 compounds screened, about 230 (0.07%) were called active. Only a selection was taken, and actives are over-represented in it overall. Unmarked numbers belong to inactive results.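 The calls were made as follows: active = more than half of a compound's replicate wells show inhibition beyond 50%, single wells judged on their own value; inconclusive = some, but no more than half, of replicates pass 50% inhibition; inactive = no replicate passes 50% inhibition.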
# Biological target: Lysine-specific demethylase 4C (Homo sapiens) (UniProt Q9H3R0)
# Sequence (Q9H3R0 1-420 limits assumed): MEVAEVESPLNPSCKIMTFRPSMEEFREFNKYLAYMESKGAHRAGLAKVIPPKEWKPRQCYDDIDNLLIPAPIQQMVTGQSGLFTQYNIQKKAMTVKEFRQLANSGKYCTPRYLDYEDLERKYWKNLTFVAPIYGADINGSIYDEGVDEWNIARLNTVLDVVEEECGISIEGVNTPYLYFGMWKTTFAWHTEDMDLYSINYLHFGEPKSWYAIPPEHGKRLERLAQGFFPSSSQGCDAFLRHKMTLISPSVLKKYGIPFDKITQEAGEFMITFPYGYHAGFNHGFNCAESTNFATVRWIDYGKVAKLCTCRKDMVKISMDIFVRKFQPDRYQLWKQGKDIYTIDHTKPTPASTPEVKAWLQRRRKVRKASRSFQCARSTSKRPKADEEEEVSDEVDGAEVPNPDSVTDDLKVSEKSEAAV
# Assay: JMJD2C H3K9me3 demethylation blockers – biochemical, fluorescence, DELFIA europium, primary screen (AID 2099);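 also: signal counts dimethyl H3K9 product captured on neutravidin plate; 0% = median of DMSO wells and 100% = 0.3 times that DMSO median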
# Details: GST-JMJD2C(1-420) H3K9me3 demethylation, at 2.35 µM, hits give high values
row,Compound,inhibition
1,NCC(O)c1ccc(O)cc1 (stereo not given),4.95%
2,Cc1ccc2c(c1)=C/C(=C\c1c(O)[nH]c(=O)[nH]c1=O)C(=O)N=2,68.2% (active)
3,COc1ccc(CN2CCN(c3ccccc3F)CC2)c(OC)c1,2.07%
4,O=c1[nH]c(O)c(C=Nc2cc(F)cc(F)c2)c(=O)[nH]1,8.75%
5,O=C1N=c2ccccc2=C/C1=C\c1c(O)[nH]c(=S)[nH]c1=O,0.999%
